Data taken from PubChem BioAssay.
Active and inactive are the calls of the source. Unless noted, how the calls were made is not given here.

Tests used:
[1] = compound effects on lung adenocarcinoma cell viability – A549, calcein-AM fluorescence, 48 h, basal, profiling panel (AID 1162); settings: higher = more signal; further: test concentration not given here
[2] = compound effects on differentiated 3T3-L1 adipocyte viability – cell-based, 3T3-L1 adipocytes, calcein-AM fluorescence, 48 h, basal, profiling panel (AID 1163); settings: 3T3-L1 adipocytes viability, higher = more signal; further: test concentration not given here
[3] = compound effects on hepatocellular carcinoma cell viability – HepG2, calcein-AM fluorescence, 48 h, basal, profiling panel (AID 1164); settings: higher = more signal; further: test concentration not given here
[4] = compound effects on multiple myeloma cell viability – MM1S, calcein-AM fluorescence, 48 h, basal, profiling panel (AID 1165); settings: higher = more signal;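 further: viability of MM1S multiple myeloma cells under basal unstimulated conditions; test concentration not given here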
[5] = calcein-AM signal in unstimulated myeloma cells – cell-based, calcein-AM fluorescence, 48 h, PK04 Diversity Set, profiling panel (AID 1166); settings: RPMI8226 myeloma viability, higher = more signal;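 further: cells grown under basal conditions without added stimulus; test concentration not given here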
[6] = JC-1 mitochondrial signal, unstimulated HepG2 cells – cell-based, JC-1 fluorescence, 24 h, 100 nL compound, profiling panel (AID 1167); settings: HepG2 mitochondrial potential, higher = more signal; further: test concentration not given here
[7] = JC-1 mitochondrial signal, unstimulated adipocytes – cell-based, JC-1 fluorescence, 3T3-L1 adipocytes, 24 h, 100 nL compound, profiling panel (AID 1168); settings: JC-1 mitochondrial fluorescence, higher = more signal, called active from +8 up or from −8 down; further: test concentration not given here
[8] = JC-1 mitochondrial signal, unstimulated myeloma cells – cell-based, JC-1 fluorescence, RPMI8226, 24 h, 100 nL compound, profiling panel (AID 1169); settings: JC-1 mitochondrial potential fluorescence, higher = more signal; further: test concentration not given here
[9] = JC-1 mitochondrial signal, unstimulated MM1S myeloma – cell-based, JC-1 fluorescence, 24 h, 100 nL compound, profiling panel (AID 1170); settings: MM1S mitochondrial potential, higher = more signal; further: test concentration not given here
[10] = resazurin metabolic signal in A549 cells – cell-based, resazurin fluorescence, 24 h, PK04 Diversity Set, profiling panel (AID 1171); settings: A549 viability, higher = more signal, called active from +8 up or from −8 down; further: test concentration not given here
[11] = resazurin metabolic signal in HepG2 cells – cell-based, resazurin fluorescence, 24 h, PK04 Diversity Set, profiling panel (AID 1172); settings: HepG2 viability, higher = more signal; further: test concentration not given here
[12] = budding yeast growth changes without added modifier – OD600, strain BY4716, 24 h, basal condition, primary screen (AID 1173); settings: S. cerevisiae BY4716 growth, OD600, 24 h; higher = more signal, called active from +8 up or from −8 down
[13] = viability profiling in MM1S myeloma cells – cell-based, resazurin fluorescence, basal, 24 h, PK04 Diversity Set, profiling panel (AID 1174); settings: higher = more signal, called active from +8 up or from −8 down; further: test concentration not given here
[14] = molecular target: Dihydroorotate dehydrogenase (quinone), mitochondrial (Plasmodium falciparum (isolate 3D7)) (UniProt Q08210); assay: inhibition of P. falciparum DHODH – biochemical, C-terminal His tag, absorbance 600 nm, primary screen (AID 1175); settings: PfDHODH enzyme, DCIP absorbance 600 nm; higher = more signal, called active from +8 up or from −8 down;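 further: recombinant parasite enzyme with a five histidine tag at its C terminus; test concentration not given here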
[15] = inhibition of PAO1 biofilm formation – strain PAO1, LB-PBS medium, absorbance 600 nm, primary screen (AID 1176); further: test concentration not given here; settings: P. aeruginosa PAO1 growth/biofilm, A600, 12 h; higher = more signal
[16] = growth modulation of vineyard yeast isolate – strain RM11-1a, OD600, basal, 24 h, primary screen (AID 1177);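 further: cultures grown under basal conditions with no added stressor; test concentration not given here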; settings: S. cerevisiae RM11-1a growth, OD600, 24 h; higher = more signal, called active from +8 up or from −8 down
[17] = growth of efflux-deficient E. coli DRC39 – strain DRC39, OD650, 24 h, E. coli filamentation inducers, primary screen (AID 1178);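 further: growth measured as culture turbidity by optical density at 650 nm; test concentration not given here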; settings: E. coli DRC39 acrAB, higher = more signal, called active from +8 up or from −8 down
[18] = growth of efflux-deficient E. coli DRC39 – strain DRC39, OD650, 48 h, E. coli filamentation inducers, primary screen (AID 1179);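 further: screen aims at cell division blockers that make cells filament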; settings: E. coli DRC39 delta-acrAB growth, higher = more signal, called active from +8 up or from −8 down
[19] = viability profiling in RPMI8226 myeloma cells – cell-based, resazurin fluorescence, basal, 24 h, PK04 Diversity Set, profiling panel (AID 1180); settings: higher = more signal;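 further: RPMI8826 multiple myeloma cell line at 5000 cells per well; test concentration not given here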
[20] = molecular target: E3 ubiquitin-protein ligase XIAP (Homo sapiens) (UniProt P98170); assay: small molecules binding XIAP protein – biophysical, small-molecule microarray, fluorescence 635 nm, primary screen (AID 1181); settings: higher = more signal;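 further: score merges 667 nm emission and signal to noise over triplicate slides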
Chain of E3 ubiquitin-protein ligase XIAP (Homo sapiens) (P98170 whole entry, looked up): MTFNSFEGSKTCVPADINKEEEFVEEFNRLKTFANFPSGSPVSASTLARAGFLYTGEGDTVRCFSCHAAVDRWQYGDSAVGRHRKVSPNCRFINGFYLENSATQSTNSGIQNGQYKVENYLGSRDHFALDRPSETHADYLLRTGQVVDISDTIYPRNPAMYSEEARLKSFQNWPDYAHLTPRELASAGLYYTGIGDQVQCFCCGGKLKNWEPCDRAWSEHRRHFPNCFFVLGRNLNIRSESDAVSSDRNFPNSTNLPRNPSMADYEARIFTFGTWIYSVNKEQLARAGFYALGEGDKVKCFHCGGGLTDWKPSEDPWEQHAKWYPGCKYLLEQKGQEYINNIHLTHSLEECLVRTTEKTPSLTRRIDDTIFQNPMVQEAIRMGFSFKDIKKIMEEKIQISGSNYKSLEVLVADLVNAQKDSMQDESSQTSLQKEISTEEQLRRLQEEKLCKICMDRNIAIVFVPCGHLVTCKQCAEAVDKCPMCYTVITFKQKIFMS

Chain of Dihydroorotate dehydrogenase (quinone), mitochondrial (Plasmodium falciparum (isolate 3D7)) (Q08210 whole entry, looked up): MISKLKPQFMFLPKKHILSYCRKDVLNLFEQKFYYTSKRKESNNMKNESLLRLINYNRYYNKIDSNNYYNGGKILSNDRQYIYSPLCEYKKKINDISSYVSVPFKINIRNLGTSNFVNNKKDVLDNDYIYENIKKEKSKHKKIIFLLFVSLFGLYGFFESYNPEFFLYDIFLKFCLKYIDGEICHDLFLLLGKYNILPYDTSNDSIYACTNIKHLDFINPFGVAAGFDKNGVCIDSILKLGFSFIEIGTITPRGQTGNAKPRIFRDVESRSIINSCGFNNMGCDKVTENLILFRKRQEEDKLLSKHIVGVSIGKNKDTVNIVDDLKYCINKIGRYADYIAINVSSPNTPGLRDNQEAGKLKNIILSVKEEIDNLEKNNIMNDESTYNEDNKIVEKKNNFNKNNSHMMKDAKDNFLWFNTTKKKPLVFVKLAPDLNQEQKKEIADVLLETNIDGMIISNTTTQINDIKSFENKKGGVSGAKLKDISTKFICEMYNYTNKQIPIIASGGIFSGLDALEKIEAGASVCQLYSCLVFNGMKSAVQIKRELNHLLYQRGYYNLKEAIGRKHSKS

Compound	z-score [1]	z-score [2]	z-score [3]	z-score [4]	z-score [5]	z-score [6]	z-score [7]	z-score [8]	z-score [9]	z-score [10]	z-score [11]	z-score [12]	z-score [13]	composite z-score [14]	z-score [15]	z-score [16]	z-score [17]	z-score [18]	z-score [19]	composite z-score [20]
CN(C)C(=O)[C@@]1(CCS(=O)(=O)c2ccccc2)N=C(c2ccc(OCCCO)cc2)O[C@H]1c1ccccc1CN=[N+]=[N-]	1.29	0.828	-0.294	-0.582	-0.314	0.548	-0.264 (inactive)	-0.114	-1.31	0.712 (inactive)	1.01	-1.19 (inactive)	0.958 (inactive)	0.307 (inactive)	-0.385 (inactive)	-0.791 (inactive)	1.13 (inactive)	0.802 (inactive)	0.251	-0.0381
C=CC[C@@]1(C(=O)NCC(O)CO)N=C(c2ccc(OCCCO)cc2)O[C@@H]1c1ccccc1 (stereo not given in full)	0.183	1.07	-0.412	0.281	-0.561	-0.152	0.622 (inactive)	0.49	1.18	0.295 (inactive)	0.483	-2.05 (inactive)	0.552 (inactive)	0.358 (inactive)	-0.223 (inactive)	-0.108 (inactive)	2.08 (inactive)	0.196 (inactive)	0.934	-0.0374
CCCN1C(=O)[C@@]2(Cc3ccccc3)N=C(c3ccc(OCCCO)cc3)O[C@H]2c2ccccc21	-1.54	0.778	-1.7	-2.34	-4.32	-0.214	1.18 (inactive)	-1.27	-0.647	-0.232 (inactive)	0.167	-2.03 (inactive)	-1.66 (inactive)	-0.319 (inactive)	1.02 (inactive)	0.673 (inactive)	0.248 (inactive)	-0.319 (inactive)	-1.57	-0.206
C[N+](C)(C)CCCC[C@@H]1NC(=O)[C@H]2C[C@@H](C(=O)NCCCCCCN)[C@@H](c3cccc(OCCO)c3)N2C1=O	-0.535	0.875	-0.997	0.179	1.07	-1.01	-0.547 (inactive)	-0.0252	-0.154	-0.871 (inactive)	-2.69	-0.707 (inactive)	0.45 (inactive)	-0.114 (inactive)	1.18 (inactive)	-0.0241 (inactive)	-0.678 (inactive)	-1.35 (inactive)	0.652	0.194
O=C1OCC=C[C@H]2OC34C=CCN(CCN5CCOCC5)C(=O)[C@H]3N(CCCCCO)C(=O)[C@@H]4[C@@H]12 (stereo not given in full)	0.348	0.277	-0.36	0.148	0.182	-0.539	0.379 (inactive)	0.205	0.802	-0.536 (inactive)	-0.267	-0.654 (inactive)	-1.12 (inactive)	0.31 (inactive)	-0.525 (inactive)	0.105 (inactive)	-1.18 (inactive)	-1.37 (inactive)	-0.82	0.11
COc1ccc([Si](C)(C)[C@H]2[C@H](CCn3cc(CCO)nn3)O[C@@]3(C(=O)N(Cc4cccc(N5C(=O)c6cccc7cccc5c67)c4)c4ccccc43)[C@@H]2C)cc1	-1.05	-0.354	-4.39	-2.83	-4.51	1.6	2.9 (inactive)	-1.05	-2.03	-3.05 (inactive)	-2.74	0.425 (inactive)	-6.02 (inactive)	-0.455 (inactive)	1.76 (inactive)	2.16 (inactive)	2.38 (inactive)	1.74 (inactive)	-5.82	0.235
CCN(CC)c1ccc(N2CC=CC34O[C@@H]5/C=C\CCCOC(=O)C5[C@H]3C(=O)N(CCCCCCO)[C@@H]4C2=O)cc1 (stereo not given in full)	0.626	0.554	1.24	0.0885	0.0026	1.09	0.587 (inactive)	-0.25	0.0342	0.0444 (inactive)	-0.574	-1.14 (inactive)	0.93 (inactive)	-2.09 (inactive)	-0.869 (inactive)	-1.78 (inactive)	0.318 (inactive)	0.901 (inactive)	0.79	-0.083
CC(C)(C)OC(=O)CC[C@]1(C(=O)O)COC(c2ccc(OCCCO)cc2)=N1	-0.0651	-2.83	0.218	-0.97	0.151	-0.924	-0.564 (inactive)	-0.812	0.148	-0.135 (inactive)	0.265	0.167 (inactive)	-0.249 (inactive)	-0.055 (inactive)	-0.596 (inactive)	0.433 (inactive)	-0.341 (inactive)	-0.447 (inactive)	-0.0624	-0.118
O=C(O)[C@]1(CCS(=O)(=O)c2ccccc2)N=C(c2ccc(OCCCO)cc2)O[C@@H]1c1ccccc1	0.195	0.103	0.296	-1.2	1.18	-0.509	-0.372 (inactive)	-0.928	0.0474	0.704 (inactive)	0.93	-0.334 (inactive)	0.716 (inactive)	-0.295 (inactive)	-1.3 (inactive)	-0.707 (inactive)	1.92 (inactive)	0.815 (inactive)	0.314	-0.0988
COC(=O)[C@@]1(Cc2ccc(OC)cc2)[C@H]2c3cc(C(=O)N4CCCC4)n(CCc4ccc(O)c(OC)c4)c3C[C@H]2CN1C(=O)c1ccccc1	-1.47	0.0048	-0.0475	-1.03	-0.254	-0.851	-0.867 (inactive)	-0.167	-0.563	1.05 (inactive)	-0.21	0.768 (inactive)	-0.427 (inactive)	-0.474 (inactive)	0.467 (inactive)	0.279 (inactive)	-0.744 (inactive)	-0.939 (inactive)	-0.125	0.659
[N-]=[N+]=NCc1ccccc1C[C@]1(C(=O)NCCN2CCOCC2)COC(c2ccc(OCCCO)cc2)=N1	1.18	-0.487	0.652	0.689	-0.699	2.24	0.498 (inactive)	-0.218	-1.05	0.169 (inactive)	-0.801	-1.36 (inactive)	-1.28 (inactive)	0.456 (inactive)	0.535 (inactive)	-0.383 (inactive)	0.786 (inactive)	0.0653 (inactive)	0.106	-0.0125
C#CCNS(=O)(=O)N(C)C	-0.277	-0.738	0.759	0.716	-0.227	0.563	0.48 (inactive)	0.0262	-0.777	0.943 (inactive)	0.175	-0.61 (inactive)	-0.207 (inactive)	0.196 (inactive)	-0.218 (inactive)	0.648 (inactive)	-0.263 (inactive)	0.56 (inactive)	0.544	-0.05
C=C(/C(=C/C[C@@H](OC(C)=O)c1ccccc1OCCO)c1cnc2ccccc2c1)C(C)C	-0.0635	2.39	-0.795	-2.36	-1.45	0.517	-1.27 (inactive)	-0.0844	1.74	-0.945 (inactive)	-1	-1.34 (inactive)	-0.601 (inactive)	-5.68 (inactive)	0.108 (inactive)	0.29 (inactive)	-0.997 (inactive)	-0.667 (inactive)	-0.267	-0.102
COc1cc2c(cc1OC)CN(C(=O)[C@@H]1[C@H]3C(=O)O[C@H](c4ccccc4)[C@H](c4ccccc4)N3[C@H](c3ccc(OCCO)cc3)[C@@]13C(=O)Nc1ccc(C#CCCO)cc13)CC2	-0.433	1.06	-0.857	-0.369	-0.987	-1.56	1 (inactive)	-0.862	-1.04	0.519 (inactive)	-0.0794	0.66 (inactive)	0.113 (inactive)	1.66 (inactive)	2.75 (inactive)	1.45 (inactive)	0.592 (inactive)	-0.13 (inactive)	0.768	-0.113
C=CCNC(=O)[C@H]1[C@@H]2C(=O)O[C@@H](c3ccccc3)[C@@H](c3ccccc3)N2[C@@H](c2ccc(O)cc2)[C@]12C(=O)N(C(=O)OCCOC)c1ccc(C#CC3(O)CCCCCC3)cc12	0.904	0.76	2.26	-1.2	-3.53	-1.84	0.509 (inactive)	-0.713	-0.808	-0.316 (inactive)	-0.0051	-0.897 (inactive)	0.221 (inactive)	0.157 (inactive)	0.806 (inactive)	2.27 (inactive)	0.665 (inactive)	0.951 (inactive)	0.41	0.0479
